Measurements: the supplement of paper PMC7530171
± gives the standard deviation.

These compounds were tested on THP-1 (assay: THP-1 cell loss relative to DMSO control; higher = more host cell loss (toxicity); extreme values may be limits of the assay). Details: 10 µM; 4 days; infection: M. tuberculosis H37Rv.
Experimental: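 OICR kinase inhibitor library screened in duplicate at 10 uM against M. tuberculosis-infected THP-1 macrophages, 4 days at 37 C. THP-1 cell loss (cytotoxicity or loss of adherence) was quantified from Hoechst-stained nuclei counts by high-content imaging and normalised to the 1% DMSO control; 100 = complete loss of host cells.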

SMILES	THP-1 cell loss [%]
COc1ccc(-c2ccc3ncc4c(c3c2)n(-c2ccc(N3CCNCC3)c(C(F)(F)F)c2)c(=O)n4C)cn1	100
COc1cc2nccc(Oc3ccc(NC(=O)Nc4cc(C)on4)c(Cl)c3)c2cc1OC	27.4 ± 5
Cc1ccc(NC2=CC(=O)c3sc(C)nc3C2=O)cc1 [Ryuvidine]	100
COc1cc2nccc(Oc3ccc(NC(=O)C4(C(=O)Nc5ccc(F)cc5)CC4)cc3)c2cc1OC	83.9 ± 4.8
N#CCNC(=O)c1ccc(-c2ccnc(Nc3ccc(N4CCOCC4)cc3)n2)cc1	100
CN(C)S(=O)(=O)c1ccc2c(c1)/C(=C/c1cc3c([nH]1)CCCC3)C(=O)N2	7.5 ± 1.4
Cc1cc(Nc2nc(N[C@@H](C)c3ncc(F)cn3)ncc2Cl)[nH]n1	4.08 ± 4.6
Cn1c(Nc2ccc(C(F)(F)F)cc2)nc2cc(Oc3ccnc(-c4ncc(C(F)(F)F)[nH]4)c3)ccc21	100
NC(=O)c1ccc(N(C(N)=O)c2c(F)cccc2F)nc1-c1ccc(F)cc1F	10.1 ± 4.9
Cc1ccccc1-n1c(Cn2nc(-c3cccc(O)c3)c3c(N)ncnc32)nc2cccc(C)c2c1=O	43.9 ± 23
S=C(NCc1ccc2c(c1)OCO2)N1CCN(c2ncnc3c2oc2ccccc23)CC1	20.7 ± 25
Cn1c(=O)n(-c2ccc(C(C)(C)C#N)cc2)c2c3cc(-c4cnc5ccccc5c4)ccc3ncc21	36.6 ± 7.3
Cn1cc(-c2ccc3nnc(C(F)(F)c4ccc5ncccc5c4)n3n2)cn1	13.4 ± 19
COc1cc2ncc(-c3ccccc3)nc2cc1OC [Tyrphostin AG-1296]	0
CCCS(=O)(=O)Nc1ccc(F)c(C(=O)c2c[nH]c3ncc(Cl)cc23)c1F	11.5 ± 14
Nc1ccc(-c2cccc3c(=O)cc(N4CCOCC4)oc23)cc1	39.6 ± 3.5
NCc1ccc(Nc2ncc(F)c(Nc3ccccc3)n2)cc1 [Dianilinopyrimidine_01]	88.5 ± 16
COc1cc(N2CCC(N3CCN(C)CC3)CC2)ccc1Nc1ncc(Cl)c(Nc2ccccc2S(=O)(=O)C(C)C)n1	26.4 ± 0.6
COc1cc(OC)c(C=C2C(=O)Nc3ccccc32)c(OC)c1	45.3 ± 6.7
COC(=O)Nc1ccc(-c2nc(N3CCOCC3)c3cnn(C4CCN(C(=O)OC)CC4)c3n2)cc1	35.6 ± 0.38

SMILES	THP-1 cell loss [%]
O=c1c(O)c(-c2ccc(O)c(O)c2)oc2cc(O)cc(O)c12 [Quercetin]	12.8 ± 2.6
O=c1[nH]nc(Sc2ncc([N+](=O)[O-])s2)n1-c1ccc2c(c1)OCCO2	31.1 ± 44
Cc1cc2c(F)c(Oc3ncnn4cc(OC[C@@H](C)O)c(C)c34)ccc2[nH]1 [Brivanib]	25.4 ± 0.91
CCN(CC)CCCCNc1ncc2cc(-c3cc(OC)cc(OC)c3)c(NC(=O)NC(C)(C)C)nc2n1	8.25 ± 12
O=C(NC[C@H](O)CO)c1ccncc1Nc1ccc(I)cc1F	100
Cc1cccc(-c2nn(C(=S)Nc3ccccc3)cc2-c2ccnc3ccccc23)n1	2.37 ± 3.4
O=c1cc(-c2cccc3c2Sc2ccccc2S3)oc(N2CCOCC2)c1	26.6 ± 14
CN1CCN(c2ccc3nc(-c4c(N)c5c(F)cccc5[nH]c4=O)[nH]c3c2)CC1 [Dovitinib]	100
COc1ccc(OC)c2c(=S)c3ccccc3[nH]c12	9.79 ± 3.8
Cc1nc(N)sc1-c1ccnc(Nc2ccc(N3CCOCC3)cc2)n1	74.97 ± 0.66
CO[C@H]1C[C@@H]2CC[C@@H](C)[C@@](O)(O2)C(=O)C(=O)N2CCCC[C@H]2C(=O)O[C@H]([C@H](C)C[C@@H]2CC[C@@H](O)[C@H](OC)C2)CC(=O)[C@H](C)/C=C(\C)[C@@H](O)[C@@H](OC)C(=O)[C@H](C)C[C@H](C)/C=C/C=C/C=C/1C [Rapamycin]	33.4 ± 6.3
CCCCCCCC(=O)OCCOC(=O)CCCCCCC [Dioctanoylglycol]	4.61 ± 6.5
CN(c1ccccc1CNc1nc(Nc2ccc3c(c2)CC(=O)N3)ncc1C(F)(F)F)S(C)(=O)=O	100
CCn1c(-c2nonc2N)nc2c(C#CC(C)(C)O)ncc(OC[C@H]3CCCNC3)c21	15.8 ± 3.6
O=C1NCCCc2c1oc1ccc(O)cc21	6.23 ± 8.8
CCN(CC)CCNC(=O)c1c(C)[nH]c(/C=C2\C(=O)Nc3ccc(F)cc32)c1C [Sunitinib Malate]	53.7 ± 18
Cc1ccc(S(=O)(=O)Nc2nc3ccccc3nc2Nc2ccc3nsnc3c2)cc1	40.9 ± 5.2
CO[C@@H](C(=O)N1Cc2[nH]nc(NC(=O)c3ccc(N4CCN(C)CC4)cc3)c2C1)c1ccccc1	19.1 ± 3.7
CN1CC[C@H](c2c(O)cc(O)c3c(=O)cc(-c4ccccc4Cl)oc23)[C@H](O)C1 [Alvocidib]	100
Cc1nc(Nc2ncc(C(=O)Nc3c(C)cccc3Cl)s2)cc(N2CCN(CCO)CC2)n1 [Dasatinib]	34.7 ± 4.4
